Shown are actives, neighbours in structure and some others; about 5.9% of the full set was active somewhere.
ATXN viability: Viability Counterscreen for Primary qHTS for Inhibitors of ATXN expression; S2 cells (HEK-293 line with an ATXN2-luciferase reporter) viability, CellTiter-Fluor protease fluorescence, 24 h; AID 651635, 2014; Potency, µM (top dose mostly 56.7 µM), most hits filed as cytotoxic; actives 0.49% (n = 400,000); further: nearly all actives have a fitted effect of over 40% in size
KB-3-1 cytotox: qHTS assay for MDR1-selective chemotherapeutics: Primary screen using the parental adenocarcinoma cell KB-3-1 | KB-3-1 viability, CellTiter-Glo ATP luminescence, 72 h | Potency, µM (highest dose often 46.1 µM), hits mostly cytotoxic | actives 1.4% (n = 400,000); further: on the % scale 0 is the no-effect control and ±100 the full control effect; nearly all actives have a fitted effect of over 60% in size
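Luminescent ATP read-out (CellTiter-Glo) measures survival of drug-naive KB-3-1 cells after 72 h compound exposure at 37 °C. Titration series was screened from lowest to highest concentration, with DMSO vehicle plates as background controls.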
HepG2 viability: qHTS for Inhibitors of TGF-b: Cytotox Counterscreen | Potency, µM (top dose mostly 46.1 µM), for the others: at the highest dose activity change, negative = cytotoxicity, actives largely listed as cytotoxic | actives 0.76% (n = 410,000) | HepG2 CAGA-GFP viability, ATP luminescence, 18 h
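CellTiter-Glo luminescence gave cytotoxicity after 18 hours at 37 degrees C. The cells were HepG2 CAGA-GFP in 1% FBS DMEM, stimulated with 500 pg/mL TGF-beta after compound addition. %Activity was normalised to no-cell wells (complete cell-killing) and DMSO (no toxicity), and curves were fitted and classified.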
ATXN2 expr inh: Primary qHTS for Inhibitors of ATXN expression. HEK-293 ATXN2-luciferase reporter, luminescence, 24 h. Potency, µM (doses to about 57 µM), inactives show top-dose activity change, negative = inhibition, hits mostly inhibitors. actives 0.72% (n = 360,000); further: on the % scale 0 is the no-effect control and ±100 the full control effect; nearly all actives have a fitted effect of over 55% in size
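ATXN2-luciferase reporter cells (luciferase flanked by upstream and downstream ATXN2 gene portions) were treated 24 h at 37 °C with compounds at up to 57 uM. SteadyGlo luminescence gave expression; GF-AFC fluorescence gave viability.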
TGFb SMAD3 inh: qHTS for Inhibitors of TGF-b; actives 1.2% (n = 410,000); AID 588855, 2011; Potency, µM (series often up to 46.1 µM), for the others: at the highest dose activity, negative = inhibition, actives largely listed as inhibitors; HepG2 CAGA-GFP TGF-b/SMAD3 reporter, GFP fluorescence, 18 h; TGF-beta stimulated, 500 pg/mL final; further: on the % scale 0 is the no-effect control and ±100 the full control effect; nearly all actives have a fitted effect of over 65% in size
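Smad-responsive CAGA-GFP expression was quantified in HEPG2 cells exposed to compounds and 500 pg/mL final TGF-beta for 18 h at 37 degrees C; unstimulated wells defined full inhibition.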
KB-V1 MDR tox: qHTS assay for MDR1-selective chemotherapeutics: Primary screen using the drug-selected MDR subline cells KB-V1; KB-V1 MDR cells viability, CellTiter-Glo, 72 h; Potency, µM (titrated, usually from 46.1 µM), hits mostly cytotoxic; actives 3.4% (n = 400,000); further: on the % scale 0 is the no-effect control and ±100 the full control effect; nearly all actives have a fitted effect of over 60% in size
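Following 72 h at 37 degrees C with compound, KB-V1 cell viability was read by CellTiter-Glo luminescence, medium being phenol-red-free DMEM plus 10% FBS; concentration-response parameters came from normalized, curve-fitted qHTS data.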
Active calls of the source: *; i = inactive; ? = inconclusive; . = no result shown. The call rests on the fitted dose curve; in most records, active means well fitted curve in the direction sought with a large enough effect; inconclusive means small, poorly fitted or top-dose-only effect, or another doubt; inactive means no such curve, though single readings can be large; an effect the other way counts as inactive or inconclusive. Potency means the concentration at half of the fitted maximal effect.

SMILES | ATXN viability | KB-3-1 cytotox | HepG2 viability | ATXN2 expr inh | TGFb SMAD3 inh | KB-V1 MDR tox
Cc1cc(C)c(S(=O)(=O)Nc2cccc3nsnc23)c(C)c1 | i | 18.4µM* | -1.1% | -4.6% | ? | 14.6µM*
COc1ccc2c(c1)C(SCC(=O)NCCc1ccc(Cl)cc1)CC(C)(C)O2 (stereo not given) | ? | i | -29.6% | 28.2µM* | ? | i
COc1cc2nc(-c3cc(F)ccc3O)nc(N[C@@H]3CNC[C@@H]3C(C)(C)O)c2cc1OC | . | . | . | 21.7µM* | . | .
CCC1CN(CC(=O)NCc2ccc3c(c2)OCO3)Cc2ccc(Cl)cc2O1 (stereo not given) | i | . | . | . | . | .
COc1ccc(-c2ccc(=O)[nH]n2)cc1 | i | i | -8.3% | 1.1% | 14.7% | 1.84µM*
Cc1nc(C(=O)Nc2ccccc2)sc1C1(C)CC(c2cccnc2)=NO1 (stereo not given) | i | i | -22.7% | 45.9% | -22.7% | i
CO/N=C/c1ccc(N2CCOCC2)c([N+](=O)[O-])c1 | i | i | -13.1% | -17.9% | -0.1% | i
COc1ccc(Cn2cc(S(=O)(=O)c3ccc(Cl)cc3)c(=O)c3cc4c(cc32)OCO4)cc1 | i | i | -1.0% | -0.8% | ? | i
COc1ccc(CCNC(=O)c2c(C)nn(-c3ccc(F)cc3)c2-n2cccc2)c(OC)c1OC | . | ? | -27.7% | ? | -2.1% | 11.6µM*
O=C(N/N=C/c1c(O)ccc2ccccc12)c1ccc(Br)o1 | . | ? | -57.6% | 2.82µM* | 0.0% | ?
O=C(Nc1cccc(O)c1)c1cc2nc(-c3ccc(Br)cc3)cc(C(F)(F)F)n2n1 | i | i | -14.4% | -1.0% | -5.9% | i
Cc1ccc(-c2ccccc2C#N)cc1 | i | . | . | 3.6% | . | .
CCN(CC)S(=O)(=O)c1cccc(C(=O)Nc2nc3cc4c(cc3s2)OCCO4)c1 | ? | ? | -24.4% | ? | -26.5% | 4.61µM*
COc1cccc(C2C=C(c3ccc(OC)cc3OC)Nc3nnnn32)c1 (stereo not given) | . | ? | -10.0% | ? | -5.6% | 23.1µM*
CC(C)=NOc1cc(NC(=O)CCl)cc([N+](=O)[O-])c1 | 25.1µM* | 18.4µM* | -79.2% | ? | 6.31µM* | 16.4µM*
Cc1ccc(C(=O)c2sc3c(c2N)c(=O)[nH]c(=O)n3CCc2ccccc2)cc1 | i | i | 2.3% | -8.0% | 11.7% | ?
O=C(Nc1nc(-c2ccccn2)cs1)c1ccccc1-n1cnnn1 | ? | ? | -10.3% | 10µM* | ? | ?
N#CCC(=O)N1CCN(Cc2ccc3c(c2)OCO3)CC1 | i | i | 1.58µM* | . | -15.0% | i
CCN(CC)c1ccc(NC(=O)c2ccccc2F)cc1 | i | 16.4µM* | -15.0% | 19.1% | 5.4% | ?
CN(C)CCCN(C(=O)/C=C/c1cccs1)c1nc2ccc(F)cc2s1 | . | 20.6µM* | 15.8µM* | ? | 17.0% | 18.4µM*
Cc1cccc(COCC(CC(C)C)N2CCN(C(=O)c3ccc(C(F)(F)F)cc3)CCC2=O)c1 (stereo not given) | ? | i | -12.2% | -28.7% | ? | i
O=C(Nc1nc(-c2ccccn2)cs1)c1cc(Cl)ccc1[N+](=O)[O-] | i | i | 6.2% | 7.52µM* | 11.2µM* | ?
COc1ccc(OC)c(NC(=O)Nc2nc(CN(C)C)cs2)c1 | i | i | -0.3% | -3.5% | 25.8% | i
COc1cccc(C2C3=C(CC(C)(C)CC3=O)Nc3cc4c(cc32)OCO4)c1 (stereo not given) | ? | i | 4.7% | -6.6% | 18.0% | ?
C=CCn1c(=O)c2c(nc3n2CCN3c2cccc(Cl)c2C)n(C)c1=O | i | i | -9.5% | 0.2% | -9.5% | 8.2µM*
SMILES | ATXN viability | KB-3-1 cytotox | HepG2 viability | ATXN2 expr inh | TGFb SMAD3 inh | KB-V1 MDR tox
Cc1ccc(N(CC(=O)N2CCN(c3cc(C)ccc3C)CC2)S(=O)(=O)c2c(C)nn(C)c2C)cc1 | ? | ? | -77.0% | ? | ? | ?
Cc1ccc(CCNC(=O)CN2C(=O)COc3ccc(S(=O)(=O)N4CCCCCC4)cc32)cc1 | . | . | -27.6% | . | ? | .
Cc1ccccc1/C=C/c1nc2ccccc2c(=O)n1Cc1ccccc1 | i | i | -2.0% | -24.5% | 2.4% | i
CCOC(=O)c1ccc(NS(=O)(=O)c2ccc3[nH]c4c(c3c2)CCCCC4)cc1 | ? | ? | 25.1µM* | ? | ? | ?
CN(C)CC1CCC/C(=C/c2ccc(Cl)cc2)C1=O (stereo not given) | 11.9µM* | ? | -4.0% | ? | ? | ?
O=C(O)c1cc2c(ncc3c(=O)n(-c4ccccc4)[nH]c32)s1 | . | i | -10.1% | 3.3% | -3.8% | i
CCCCN(C(=O)CSc1nc2ccccc2n1CC)C1CCS(=O)(=O)C1 (stereo not given) | ? | i | -14.3% | 0.0% | -2.4% | 5.8µM*
O=C(N/C=C/c1ccccc1)c1cccc([S+](=O)([O-])Nc2ccccc2F)c1 | . | i | . | . | . | ?
O=[N+]([O-])c1cc(/C=N/OCc2c(Cl)cccc2Cl)ccc1N1CCOCC1 | i | ? | -15.7% | -3.9% | 36.9% | 13µM*
O=C(C#Cc1ccccc1)c1ccco1 | ? | ? | 11.2µM* | ? | 3.16µM* | i
COc1ccc(-n2c(SCC(=O)c3ccccc3)nc3c([nH]c4ccccc43)c2=O)cc1 | i | i | -9.7% | 5.2% | 5.5% | i
Clc1ccc(-c2noc3ncnc(NCCCN4CCN(c5ccccc5)CC4)c23)cc1 | i | i | -39.4% | -23.9% | ? | i
COc1cc2c(Oc3ccc(-c4cnc(Nc5ccc(F)cc5)n(C)c4=O)cc3F)ccnc2cc1OCCCN1CCOCC1 | . | . | . | 24.3µM* | . | .
Cc1cc(C(=O)COC(=O)C2=NNC(=O)CC2)c(C)n1-c1ccc(OC(F)F)cc1 | i | i | -0.5% | -7.8% | 14.2% | i
CCCS(=O)(=O)NC(=O)C1(C)CCCN(C(=O)c2ccc3c(c2)OCO3)C1 (stereo not given) | i | i | -5.2% | 11.8% | 8.7% | i
CC(C)N1C(=O)S/C(=C\c2ccc(-c3ccc(Cl)c(C(=O)O)c3)o2)C1=O | . | i | 12.6µM* | . | 2.1% | i
S=C(Nc1ccccc1)c1ccccn1 | ? | ? | -40.2% | 35.9% | 11.2µM* | i
C#CC[N+]1(CC#Cc2cccc(C)c2)CCCCC1 | i | ? | 0.0% | -18.7% | -0.3% | i
Cc1ccc(NC(=O)C2(C)CCN2C(=O)Cc2ccccc2)cc1C (stereo not given) | i | i | 1.9% | -3.8% | 4.2% | i
Cc1ccc(C)n1-c1ccc(C(=O)NC2CCN(Cc3ccccc3)CC2)cc1 | i | ? | -5.1% | -31.3% | 10.3% | 2.31µM*
